# Source: PubChem BioAssay (EPA / NIEHS)
# Active and inactive are the calls of the source. How the source made its calls: active means hit-call score of the fitted dose curve at least 0.9, where 1 is the maximum; inactive means score below 0.9.
# Test: CCTE_Padilla_ZF_Score.General: CCTE's 144 Hour Post-fertilization zebrafish Assay Score for General Malformation, Padilla Lab (AID 2284411)
# Experimental: CCTE_Padilla_ZF_Phenotype_Score is a whole embryo, multiplexed assay using zebrafish ova exposed for 144 hours post fertilization on a 96-well plate.CCTE_Padilla_ZF_Score.General is one of one assay component(s) measured or calculated from the CCTE_Padilla_ZF_Phenotype_Score assay. It is designed to make measurements of zebrafish development as detected with brightfield microscopy of developing zebrafish embryos.Data from the assay component CCTE_Padilla_ZF_Score.General was analyzed into 1 assay endpoints. This assay endpoint, CCTE_Padilla_ZF_Score.General, was analyzed in the positive analysis fitting direction relative to DMSO as the negative control and baseline of activity. Using a type of viability reporter, gain-of-signal activity can be used to understand changes in developmentals as they relate to the whole embryo. To generalize the intended target to other relatable targets, this assay endpoint is annotated to the zebrafish development intended target family, where the subfamily is embryonic morphogenesis.
# Zebrafish husbandry: Wild type adult zebrafish (Danio rerio; undefined outbred stock obtained from Aquatic Research Organisms, Hampton, NH, 03842) were housed in an AAALAC-approved animal facility at 28C with a 14:10 h light: dark cycle (lights on at 08:30 h). Adult fish (2-3 females per male; density = 15-20 adults per tank) were kept in one of several 9-liter (L) flow-through colony tanks (Aquaneering Inc., San Diego, CA). All adults in a colony tank were placed in a 2 L (static) breeding tank (Aquatic Habitats, Apopka, FL) one hour prior to light onset. Typically, adults from two to three colony tanks were mated on the same day. Two hours after light onset the adults were returned to the colony tank. All embryos were gathered from each breeder tank, pooled, and placed in a 28C water bath for 2 h, followed by two washes with 0.06% bleach (v/v) in 10% Hanks' Balanced Salt Solution (13.7 mM NaCl 0.54 mM KCl, 25 uM Na2HPO4, 130 uM CaCl2 100 um MgSO4 and 420 um NaHCO3,), hereafter referred to as Hanks' solution, for 5 min in order to remove any residual bacteria or fungi. Immediately following washing, the embryos were examined, and healthy embryos were separated from dead or unfertilized eggs and moved into fresh Hanks'. Chemical exposures: Zebrafish embryos were exposed in 96-well plates. Between 6- and 8-hours post fertilization (hpf), healthy embryos (with chorions) were transferred, one embryo per well, into 96 well (0.5 mL) microtiter plates (Cell Culture-Treated, Flat-Bottom Microplate 96 well [Corning Costar, Kennebunk, ME; Cat 09-761-145]) filled with 200 uL of Hanks' solution. A random number generator was used to assign the order in which the rows of embryos were plated in 96 well plates each week. After plating, the embryos were dosed with 0.8 uL of the chemical dosing solution then immediately sealed with AlumaSeal II (Excel Scientific Inc, Victorville, CA) to prevent volatilization of the chemicals, and then placed in a leakproof secondary container. These containers were placed in an incubator maintained on a 14:10 h light: dark cycle at 26C for rearing. On 5 dpf, live larvae were gently moved out of the plate with test chemicals and into a new 96 well mesh plate (Millipore Corp., Bedford, MA) with just the Hanks' solution. Once within the mesh well plate, the animals were rinsed with 400 uL of fresh Hanks' three times, and then the plates were covered with a non-adhesive material (Microseal A, BioRad, Hercules, CA), plate lid added, and then plate sides wrapped in Parafilm (PM992, Bermis Company, Neenah, WI), and returned to the incubator. […]
SMILES,outcome,AC50
O=C(O)CCC(F)(F)C(F)(F)C(F)(F)C(F)(F)C(F)(F)C(F)(F)F,inactive,
FC(F)(F)C1(F)C(F)(F)C(F)(F)C(F)(F)C(F)(C(F)(F)F)C1(F)F (stereo not given),inactive,
FCOC(C(F)(F)F)C(F)(F)F,inactive,
O=P(O)(O)CCC(F)(F)C(F)(F)C(F)(F)C(F)(F)C(F)(F)C(F)(F)C(F)(F)C(F)(F)F,,1.78 µM (active)
O=C(O)CCC(F)(F)C(F)(F)C(F)(F)C(F)(F)C(F)(F)F,,10.7 µM (active)
O=P(O)(O)CCC(F)(F)C(F)(F)C(F)(F)C(F)(F)C(F)(F)C(F)(F)F,inactive,
O=CC(F)(F)C(F)(F)C(F)(F)F,,79.6 µM (active)
O=C(CC(=O)C(F)(F)C(F)(F)C(F)(F)F)c1cccs1,inactive,
CCCCCCCCCCCCCCCCCC[N+](C)(C)Cc1ccccc1,inactive,
FC(F)(F)N1C(F)(F)C(F)(F)OC(F)(F)C1(F)F,inactive,
FC(F)(F)C1(F)C(F)(F)C(F)(F)C(F)(F)C1(F)F,inactive,
OCCN1CN(CCO)CN(CCO)C1,inactive,
O=C1OC(=O)C(F)(F)C1(F)F,inactive,
NC(C(F)(F)F)C(F)(F)F,inactive,
FC(OC(F)(F)C(F)(F)C(F)(F)F)C(F)(F)F (stereo not given),inactive,
FC1(F)C=CC(F)(F)C1(F)F,inactive,
CN(CCO)S(=O)(=O)C(F)(F)C(F)(F)C(F)(F)C(F)(F)C(F)(F)C(F)(F)C(F)(F)C(F)(F)F,inactive,
C=CC(F)(F)C(F)(F)C(F)(F)C(F)(F)F,inactive,
O=C(OC(=O)C(F)(F)C(F)(F)F)C(F)(F)C(F)(F)F,inactive,
O=C(F)C(F)(F)C(F)(F)C(F)(F)C(=O)F,inactive,
OCC(F)(F)C(F)(F)C(F)(F)C(F)(F)C(F)(F)C(F)(F)C(F)(F)C(F)(F)C(F)(F)C(F)(F)C(F)(F)F,inactive,
CC(C)(c1ccc(Oc2ccc(N)cc2)cc1)c1ccc(Oc2ccc(N)cc2)cc1,inactive,
C=CC(=O)OCCC(F)(F)C(F)(F)C(F)(F)C(F)(F)C(F)(F)C(F)(F)C(F)(F)C(F)(F)F,inactive,
COC(=O)C(F)(F)C(F)(F)C(F)(F)C(F)(F)C(F)(F)F,inactive,
FC(F)=C(F)C(F)(F)C(F)(F)C(F)(F)C(F)F,inactive,
COC1=CC(=O)C[C@@H](C)[C@]12Oc1c(Cl)c(OC)cc(OC)c1C2=O,inactive,
C=CC(C)(CCC=C(C)C)OC(C)=O (stereo not given),inactive,
O=C(O)C(F)(F)OC(F)(F)C(F)(F)OC(F)(F)C(F)(F)OC(F)(F)C(F)(F)C(F)(F)C(F)(F)F,,2.18 µM (active)
O=CC(F)(F)C(F)(F)C(F)(F)C(F)F,inactive,
O=C1c2ccc(O)c(O)c2C(=O)c2c(O)ccc(O)c21,inactive,
